From the supplement of paper PMC6897291
Counter-ions that a name gives are not always drawn.

What was measured:
[1] = test system: U-2932; assay: growth inhibition by drug alone (1 - RLU/untreated control) (fraction); higher = stronger inhibition; details: 177Lu-lilotomab satetraxetan 0 ug/ml
Procedure, shortened: (§1)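 With or without 18 h pretreatment by a radiolabelled anti-CD37 antibody conjugate (~600 MBq/mg; 0.5 µg/ml RIVA, 1 µg/ml U-2932), RIVA and U-2932 cells were washed and plated at 3,000 cells/well. Pre-printed compound doses were 10/100 nM for RIVA and 10/1,000 nM for U-2932. Growth inhibition uses RealTime-Glo RLU relative to the untreated no-drug wells. The calculation is 1 − RLU/mean of 48 such wells per plate, with reads daily from day 3 after 1 h at 37°C.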

[2] = test system: U-2932; assay: growth inhibition by drug plus 177Lu-lilotomab satetraxetan (1 - RLU/untreated control) (fraction); higher = stronger inhibition; details: 177Lu-lilotomab satetraxetan 1 ug/ml
Procedure, shortened: as §1

[3] = test system: RIVA; assay: as above; details: 177Lu-lilotomab satetraxetan 0.5 ug/ml
Procedure, shortened: as §1

[4] = test system: RIVA; assay: growth inhibition by drug alone (1 - RLU/untreated control) (fraction); higher = stronger inhibition; details: 177Lu-lilotomab satetraxetan 0 ug/ml
Procedure, shortened: as §1

SMILES | growth inhibition by drug alone ([1]; 10 nM, time (day): 3) | growth inhibition by drug alone ([1]; 10 nM, time (day): 4) | growth inhibition by drug alone ([1]; 10 nM, time (day): 5) | growth inhibition by drug alone ([1]; 10 nM, time (day): 6) | growth inhibition by drug alone ([1]; 1000 nM, time (day): 3) | growth inhibition by drug alone ([1]; 1000 nM, time (day): 4) | growth inhibition by drug alone ([1]; 1000 nM, time (day): 5) | growth inhibition by drug alone ([1]; 1000 nM, time (day): 6) | growth inhibition by drug plus 177Lu-lilotomab satetraxetan ([2]; 10 nM, time (day): 3) | growth inhibition by drug plus 177Lu-lilotomab satetraxetan ([2]; 10 nM, time (day): 4) | growth inhibition by drug plus 177Lu-lilotomab satetraxetan ([2]; 10 nM, time (day): 5) | growth inhibition by drug plus 177Lu-lilotomab satetraxetan ([2]; 10 nM, time (day): 6) | growth inhibition by drug plus 177Lu-lilotomab satetraxetan ([2]; 1000 nM, time (day): 3) | growth inhibition by drug plus 177Lu-lilotomab satetraxetan ([2]; 1000 nM, time (day): 4) | growth inhibition by drug plus 177Lu-lilotomab satetraxetan ([2]; 1000 nM, time (day): 5) | growth inhibition by drug plus 177Lu-lilotomab satetraxetan ([2]; 1000 nM, time (day): 6) | growth inhibition by drug plus 177Lu-lilotomab satetraxetan ([3]; 10 nM, time (day): 3) | growth inhibition by drug plus 177Lu-lilotomab satetraxetan ([3]; 10 nM, time (day): 4) | growth inhibition by drug plus 177Lu-lilotomab satetraxetan ([3]; 10 nM, time (day): 5) | growth inhibition by drug plus 177Lu-lilotomab satetraxetan ([3]; 10 nM, time (day): 6) | growth inhibition by drug plus 177Lu-lilotomab satetraxetan ([3]; 100 nM, time (day): 3) | growth inhibition by drug plus 177Lu-lilotomab satetraxetan ([3]; 100 nM, time (day): 4) | growth inhibition by drug plus 177Lu-lilotomab satetraxetan ([3]; 100 nM, time (day): 5) | growth inhibition by drug plus 177Lu-lilotomab satetraxetan ([3]; 100 nM, time (day): 6) | growth inhibition by drug alone ([4]; 10 nM, time (day): 3) | growth inhibition by drug alone ([4]; 10 nM, time (day): 4) | growth inhibition by drug alone ([4]; 10 nM, time (day): 5) | growth inhibition by drug alone ([4]; 10 nM, time (day): 6) | growth inhibition by drug alone ([4]; 100 nM, time (day): 3) | growth inhibition by drug alone ([4]; 100 nM, time (day): 4) | growth inhibition by drug alone ([4]; 100 nM, time (day): 5) | growth inhibition by drug alone ([4]; 100 nM, time (day): 6)
CCOC(=O)C1=C[C@]2(CC)CCCN3CCc4c(n1c1ccccc41)[C@@H]32 [Vinpocetine (Cavinton)] | -0.0944 | -0.0619 | -0.0289 | 0.127 | 0.0303 | 0.0355 | 0.0149 | 0.00297 | -0.0659 | -0.0355 | -0.00313 | 0.159 | 0.000715 | 0.0172 | 0.0304 | 0.134 | 0.457 | 0.533 | 0.549 | 0.545 | 0.362 | 0.396 | 0.4 | 0.377 |  |  |  |  |  |  |  | 
CC(C)n1nc(-c2ccc3oc(N)nc3c2)c2c(N)ncnc21 | 0.366 | 0.275 | 0.188 | 0.215 | 0.912 | 0.912 | 0.917 | 0.929 | 0.352 | 0.294 | 0.31 | 0.355 | 0.908 | 0.905 | 0.918 | 0.937 | 0.595 | 0.576 | 0.586 | 0.587 | 0.816 | 0.84 | 0.835 | 0.833 |  |  |  |  |  |  |  | 
CCc1cc(-c2n[nH]c(C)c2-c2ccc3c(c2)OCCO3)c(O)cc1O | 0.113 | 0.047 | -0.0381 | -0.212 | 0.0202 | -0.0494 | -0.116 | -0.126 | 0.0102 | 0.053 | 0.0491 | 0.0788 | 0.0475 | 0.0422 | 0.0841 | 0.183 | 0.478 | 0.547 | 0.565 | 0.581 | 0.363 | 0.462 | 0.473 | 0.48 | -0.0752 | -0.183 | -0.489 | -0.797 | -0.563 | -0.433 | -0.46 | -0.629
CC(C)(C)c1cnc(CSc2cnc(NC(=O)C3CCNCC3)s2)o1 | -0.112 | -0.121 | -0.0865 | -0.0439 | 0.946 | 0.962 | 0.971 | 0.978 | -0.136 | -0.0562 | 0.00872 | 0.121 | 0.955 | 0.966 | 0.975 | 0.983 | 0.484 | 0.533 | 0.556 | 0.564 | 0.267 | 0.359 | 0.373 | 0.353 | -0.214 | -0.262 | -0.264 | -0.28 | -0.524 | -0.411 | -0.58 | -0.723
CCN(CC)CCCC(C)Nc1nc(C)cc(Nc2ccc3nc(C)cc(N)c3c2)n1 (stereo not given) | 0.0927 | 0.0716 | -0.114 | -0.134 | 0.0662 | 0.0733 | -0.022 | -0.107 | 0.0413 | 0.106 | 0.161 | 0.181 | 0.092 | 0.11 | 0.165 | 0.255 | 0.572 | 0.606 | 0.627 | 0.625 | 0.489 | 0.538 | 0.548 | 0.545 |  |  |  |  |  |  |  | 
CCCCc1nc2cc(/C=C/C(=O)NO)ccc2n1CCN(CC)CC [SB939 (Pracinostat)] | 0.0917 | 0.0424 | -0.0359 | -0.128 | 0.935 | 0.941 | 0.959 | 0.973 | 0.0531 | 0.113 | 0.137 | 0.186 | 0.95 | 0.96 | 0.973 | 0.982 | 0.656 | 0.663 | 0.693 | 0.699 | 0.817 | 0.85 | 0.868 | 0.876 | 0.107 | 0.0736 | 0.0778 | 0.0437 | 0.513 | 0.435 | 0.418 | 0.353
COC(=O)C1=C(C)NC(C)=C(C(=O)OCCCN2CCC(c3ccccc3)(c3ccccc3)CC2)[C@H]1c1cccc([N+](=O)[O-])c1 [S-(+)-Niguldipine hydrochloride] | 0.0443 | 0.0164 | -0.0556 | -0.116 | 0.105 | 0.109 | 0.032 | 0.0169 | -0.0121 | 0.0306 | 0.0867 | 0.111 | 0.113 | 0.151 | 0.317 | 0.268 | 0.569 | 0.592 | 0.608 | 0.623 | 0.527 | 0.552 | 0.566 | 0.562 |  |  |  |  |  |  |  | 
NC(=O)c1ccc2nc(-c3ccc(Oc4ccc(Cl)cc4)cc3)[nH]c2c1 | 0.00125 | 0.0235 | 0.00264 | -0.0848 | -0.16 | -0.101 | -0.0954 | -0.129 | 0.0152 | 0.0513 | 0.0592 | 0.129 | -0.283 | -0.107 | -0.0258 | 0.0425 | 0.4 | 0.51 | 0.52 | 0.516 | 0.455 | 0.517 | 0.523 | 0.501 | -0.00863 | -0.0511 | -0.0793 | -0.24 | -0.111 | -0.096 | -0.133 | -0.184
N#Cc1ccc(NC(=O)Nc2ccccc2Br)c2n[nH]nc12 | 0.122 | 0.0624 | -0.115 | -0.0627 | 0.0674 | 0.0714 | -0.0804 | -0.0945 | 0.0243 | 0.065 | 0.134 | 0.142 | 0.0797 | 0.0995 | 0.138 | 0.218 |  |  |  |  |  |  |  |  |  |  |  |  |  |  |  | 
